Experimental findings from PubChem BioAssay AID504582 (Broad Institute, 2011) are described below.

Values joined by “and” are separate entries in the source; they are usually repeats but may differ in a detail not shown here. Identical values can stand only once. About 2,300 (0.68%) of roughly 340,000 compounds were called active. Only a selection was taken, and actives are over-represented in it overall. A number with no mark means an inactive call. Rule as the data show it: active = growth rescue above about 28% (passing the limit was not always enough); inconclusive = no clear call, values can overlap the other calls.

This assay in a line: rescue of yeast from PfHsp40 toxicity, primary screen, S. cerevisiae, ATP luminescence (AID 504582).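 Also: yeast W303a lacking pdr1 and pdr3 grown in galactose medium; growth measured after three days at 30 °C.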 Particulars: S. cerevisiae expressing PfHsp40, growth rescue, at 12.5 µM, hits give high values.
In the case of `COc1ccccc1/C=N/N1CCN(Cc2ccccc2Cl)CC1`, the growth rescue was -1.43%. Next, `COC(=O)c1nc(NC(=O)c2ccc(C(C)(C)C)cc2)n[nH]1`: 0.045%; `O=c1ccc2cc(S(=O)(=O)NCCCc3ccccc3)ccc2[nH]1`: 30.5% (active). Next, `CN(C)CC(O)COc1ccc(C(C)(C)c2ccc(OCC(O)CN(C)C)cc2)cc1` (configuration not stated): 26.9% (active); `Cc1cc(Nc2cccc(C)c2C)n2ncnc2n1`: -0.558%. For `O=C(CSc1n[nH]c(-c2cccnc2)n1)Nc1ccc(Cl)cc1`, the growth rescue is -2.05%.

As to `CC(=O)Oc1ccc(C)cc1N1C(=O)c2ccc(C(=O)O)cc2C1=O`, the growth rescue was 103% (active). Next, `CC1=CC(C)(C)NC(=S)N1NC(=O)c1ccccc1Cl`: 0.305%. Next, `CC(C)CN(CC(C)C)C(=O)CN1c2cccc3cccc(c23)S1(=O)=O`: 29.2% (active). Next, `Cn1ncc(Br)c1C(=O)NC1CCCC1`: -0.467%; `CC[C@]12c3[nH]c4ccc(OC)cc4c3CCN1C(=O)C(CC(=O)NCc1ccco1)C[C@@H]2C(=O)N1CCN(C(=O)C2CC2)CC1` (some centres not stated): -1.76%.

For `CN(C)CCOC(=O)C(c1ccccc1)C1(O)CCCC1` (configuration not stated), the growth rescue is 0.536%. Next, `COc1ccccc1CNC(=O)C1CCN(C(=O)[C@@H]2Cc3ccccc3CN2)CC1`: -0.254%; `CC1(C)C2CCC1(C)C(OC(=O)c1ccc(O)cc1)C2` (configuration not stated): 518% (active); `CCCC1CCC(=NNC(=S)NCCc2ccccc2)CC1` (configuration not stated): 1.29%. With `COCCN(C(=O)c1ccccc1F)c1c(N)n(Cc2ccccc2)c(=O)[nH]c1=O`, the growth rescue is -0.643%. Next, `CCOC(=O)N1CCN(CC(=O)n2c(C)c(C)c3ccccc32)CC1`: 1.25%. With `COc1ccc(C(=O)NC2CC2)cc1OC1CCN(Cc2cnn(C)c2)CC1`, the growth rescue is -0.458%. `O=C(NN1C(=O)C2CCCCC2C1=O)c1ccco1` (configuration not stated): the growth rescue was -1.05%. Next, `COc1ccc(NC(=O)/C(Cl)=C(/Cl)S(=O)Cc2ccc(C)cc2)cn1` (configuration not stated): 278% (active). Next, `Cc1onc(-c2ccccc2)c1C(=O)Nc1ccccc1C#N`: -0.716% and 0.99%. Regarding `CCOc1ccc(S(=O)(=O)n2ccnc2)c2ccccc12`, the growth rescue was -0.0665%. With `Cc1ccccc1Nc1c([N+](=O)[O-])ccc2nonc12`, the growth rescue is -0.179%.

On to `Cc1ccccc1C(=O)Nc1ccccc1NC(=O)c1ccccc1C`, for which the growth rescue was -1.3%. Next, `CCCCCCCCCCCCn1ccc(=N)cc1`: 174% (active); `CCOc1cc(/C=C(/C#N)c2ccc(Cl)cc2)cc(Cl)c1OCC(=O)O`: -0.745%; `CCN(CC)S(=O)(=O)c1ccc(CNC(=O)CN2C(=O)NC3(CCc4ccccc43)C2=O)cc1` (configuration not stated): 0.805%.

`CC(C)(C)c1ccc(Oc2ccc(N)cc2)cc1`: the growth rescue was 346% (active). Next, `Oc1ccc(-c2nnc(Nc3ccccc3)c3ccccc23)cc1`: -0.3%; `CCOC(=O)CNC(=O)CSc1ncccc1-c1nc2ccccc2[nH]1`: 0.257%; `CCN(C(=O)CSc1nnnn1-c1ccc(OC)cc1)C1CCS(=O)(=O)C1` (configuration not stated): -0.617%. Next, `O=C(CN1C(=O)NC2(CCCC2)C1=O)Nc1ccc(F)c(F)c1F`: -0.549%; `COc1ccc(N)c(C)c1`: -0.552%; `COc1ccc2c(c1)CCc1c(C(=O)N3CCc4ccccc4C3)noc1-2`: 182% (active).

Turning to `CCCCNc1c(-c2cccc(Sc3ccc(OC)cc3)c2)nc2ccccn12`, the growth rescue was 310% (active). Next, `CCc1cc2c(=O)c(-c3ccon3)c(N)oc2cc1OC`: -0.783%; `CC(=O)Nc1nc(N(C)C)nc(N(C)C)n1`: 1.85%; `CC(C)(C)NC(=O)c1ccc(Cn2cc(C(F)(F)F)ccc2=O)cc1`: -0.625%. Turning to `CCC(=O)Nc1nc(C)c(C(=O)Nc2cccc(Cl)c2)s1`, the growth rescue is 68.4% (active). With `Nc1cc(N)nc(SCc2ccc(Cl)cc2)n1`, the growth rescue is 0.722%.

Take `O=C(/C=C/c1cccc([N+](=O)[O-])c1)OCC(=O)N1CCOCC1`: the growth rescue was -0.951%. Take `COc1ccc(C2OC(=O)CC2C(=O)NC(C)C)cc1` (configuration not stated): the growth rescue is -0.42%. Next, `CCc1ccc(OCC(=O)OCC(=O)c2c(N)n(C)c(=O)n(C)c2=O)cc1`: 1.51%; `O=C(CCC(=O)N1CCCC1)Nc1ccc([N+](=O)[O-])cc1`: -0.401%; `CCOC(=O)N1CCN(C(=O)C(=O)Nc2sc3c(c2C#N)CC(C)(C)OC3)CC1`: -1.13%. Next, `Cc1ccccc1NCC(=O)N/N=C\c1ccc([N+](=O)[O-])s1`: 406% (active); `O=C(NNc1cc(Cl)ccc1Cl)c1cccnc1Cl`: 0.035%; `CCOC(=O)Cc1csc(SCC(=O)Nc2ccc(C)cc2F)n1`: 0.85%.

With `COc1ccc(NC(=O)C/C(C)=N/NC(=O)c2cnccn2)cc1Cl`, the growth rescue is -1.24%. `C=CCNc1nc(Nc2ccc(Cl)cc2)nc(OC)n1`: the growth rescue was 0.232%. Next, `Cc1[nH]c2c(C(=O)N3CCCC(CCC(=O)NCc4ccccc4F)C3)cccc2c1C` (configuration not stated): 1.34%.

Consider `O=C(COC(=O)c1ccc([N+](=O)[O-])o1)NC12CC3CC(CC(C3)C1)C2`, for which the growth rescue is 364% (active).

Consider `Cc1ccsc1-c1nc(CSCC(=O)NCCN2CCCC2)c(C)o1`, for which the growth rescue is 35.6% (active). `CCC(C(=O)NCCC(C)C)N(Cc1ccccc1Cl)C(=O)c1snc(C(N)=O)c1N` (configuration not stated): the growth rescue was 0.982%. Next, `CCCCNC(=O)N(O)C1N(/N=C/c2ccc(N(C)C)cc2)C(=S)SC1(C)C` (configuration not stated): -1.02%; `COCCCNC(=S)N1CCCC(c2nc3cc(C)c(C)cc3[nH]2)C1` (configuration not stated): -0.694%. Next, `CCN(/N=C/c1ccc(N(C)C)cc1)c1nc2ccccc2[nH]1`: 0.687%; `COc1cc(/C=N/O)cc(Br)c1OS(=O)(=O)c1ccc(C)cc1`: -0.295%; `Cc1cccc(NC(=O)c2cccc(C(=O)Nc3cccc(C)c3C)n2)c1C`: -0.654%. Regarding `O=C(Cn1nnc(-c2ccccc2)n1)N/N=C/c1ccc(-c2ccc(Cl)cc2)o1`, the growth rescue is -1.63%. `COC(=O)C1(C)NC(c2ccccc2OC)C2C(=O)N(c3ccccc3)C(=O)C21` (configuration not stated): the growth rescue was -1.44%. Next, `Cc1ccc(CNC(=O)CC2Sc3ccccc3NC2=O)cc1` (configuration not stated): 0.304%; `Cc1nn(C)cc1C(=O)Nc1ccccc1Br`: 0.045%. Next, `CN(C)CC1Oc2ccccc2OC1(O)c1ccccc1` (configuration not stated): 472% (active); `S=C(NCCC1=CCCCC1)Nc1ccccc1`: 9.46%; `Cc1ccc(S(=O)(=O)N2CCOCC2)cc1NC(=O)COC(=O)c1cnccn1`: 0.734%. With `Cc1ccc2c(C)c(C(=O)N(C)CCC3CCCCO3)oc2c1C` (configuration not stated), the growth rescue is 15.7%. Next, `Cc1onc(-c2ccccc2)c1C(=O)NNC(=S)NC(=O)c1ccc(F)cc1`: 45.5% (active); `Cc1c(NC(=O)CSc2cccc3cccnc23)c(=O)n(-c2ccccc2)n1C`: 5.35%; `CC(=NCc1ccc2c(c1)OCO2)C1=C(O)c2ccccc2C1=O`: 47.2% (active).

Turning to `CCCCC(C(=O)NC(C)(C)C)N(Cc1ccccc1)C(=O)c1snc(C(N)=O)c1N` (configuration not stated), the growth rescue was 59.5% (active). As for `COc1ccc(OCc2ccc(-c3nc4ccccc4c(=O)n3N)o2)cc1`, the growth rescue is 0.704%. Next, `CSCCC(NC(=O)COc1ccccc1)C(=O)N1CCN(c2cccc(C(F)(F)F)c2)CC1` (configuration not stated): 197% (active); `COc1ccnc(Oc2ccccc2)c1-c1ncn[nH]1`: -2.24%; `Cc1c(C(=O)N2CCCC2)c(S(=O)(=O)NCC(C)c2ccccc2)c(C)n1C` (configuration not stated): -0.332%. `COCCN1C(=O)C(=O)/C(=C(/O)c2ccc(S(=O)(=O)N3CCOCC3)cc2)C1c1ccc(O)c(OC)c1` (configuration not stated): the growth rescue was -0.794%.

In the case of `COc1cc(OC)nc(N/N=C(\c2ccccc2)c2ccncc2)n1`, the growth rescue was 0.409%. With `Cn1c(CCc2ccccc2)nnc1SCC(N)=O`, the growth rescue is 0.061%. For `COc1ccc(OCC(O)CNC(=O)Nc2ccc(Cl)cc2)cc1` (configuration not stated), the growth rescue is -1.02%.

Take `O=C(O)C1=C[C@H](c2cccs2)C[C@H](OCCCCO)O1`: the growth rescue is -1.21%.

Consider `CCOc1ccc(-c2ccc(SCC(=O)N3CCOCC3)nn2)cc1`, for which the growth rescue was -0.865%. `CCCc1nnc(NC(=O)CCC(=O)NC2CC2)s1`: the growth rescue is 0.339%. In the case of `Cn1ccc(=Nc2ccc(NC(=O)c3ccc(N=c4ccn(C)c5ccc([N+](=O)[O-])cc45)cc3)cc2)cc1`, the growth rescue is 236% (active). Next, `COc1ccc(Oc2cn[nH]c2-c2ccc(OC)cc2O)cc1`: 10.8%. On to `CC(=O)c1c(C)[nH]c(C(=O)NCc2ccc(C)cc2)c1C`, for which the growth rescue is -0.188%. As for `O=S(=O)(c1cccc2nonc12)N1CCN(c2cccc(Cl)c2)CC1`, the growth rescue is 1.52%. Next, `CCC/C(=N\O)c1c[nH]c2ccccc12`: 0.247%. Take `CCOc1ccccc1N(CC(=O)NC1CCCCC1)C(=O)CCCC(=O)Nc1ccccn1`: the growth rescue is 0.515%. In the case of `COCCCNS(=O)(=O)c1cccc(S(=O)(=O)c2cccc(S(=O)(=O)NCCCOC)c2)c1`, the growth rescue is -1.18%. Regarding `Cc1ccc(SC(=O)COc2ccc(C)c(C)c2)cc1`, the growth rescue is -0.169%. As to `Cc1no[n+]([O-])c1COc1ccccc1/C=C1\NC(=S)NC1=O`, the growth rescue was 0.211%. Next, `Cc1cc(C(=O)CCC(=O)NNC(=O)c2ccccc2O)c(C)s1`: -0.863%.
